Values joined by “and” are separate entries in the source; they are usually repeats but may differ in a detail not shown here. Equal values may be shown once. Screen size: about 5,500 compounds; about 2,000 (36%) were called active. Inconclusive results (about 18%) are left out. Cut-off read from the data, not from the text of the source: active = normalized growth mostly below about 0.91 (no sharp cut-off); inconclusive = no clear call, values can overlap the other calls; inactive = mostly above about 0.92. Some of the results follow.
Experiment: chemical genetic growth profiling, strain panel (AID 1159580);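 note: tested at 20 µM; growth read once vehicle control cultures reached saturation at 30 °C; 1 = growth at the plate median or of vehicle wells; lower values mean less growth of the strain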
Details: growth OD

Measured: normalized growth

CC1COc2c(N3CCN(C)CC3)c(F)cc3c(=O)c(C(=O)O)cn1c23 (stereo not drawn)
inactive: S. cerevisiae deletion strains, locus YJR066W, strain TOR1, hits give low values 0.948 | S. cerevisiae deletion strains, locus YKL009W, strain mrt4, hits give low values 1.03 | S. cerevisiae deletion strains, locus YKL068W, hits give low values 1.02 | S. cerevisiae deletion strains, locus YKL085W, strain MDH1 (second series), hits give low values 1 | S. cerevisiae deletion strains, locus YKL085W, strain MDH1, hits give low values 1 | S. cerevisiae deletion strains, locus YKL160W, strain elf1, hits give low values 0.971 | S. cerevisiae deletion strains, locus YKL190W, strain CNB1, hits give low values 1.01 | S. cerevisiae deletion strains, locus YKR001C, strain vps1, hits give low values 1.03 | S. cerevisiae deletion strains, locus YKR026C, strain gcn3, hits give low values 0.988 | S. cerevisiae deletion strains, locus YKR091W, strain srl3, hits give low values 0.984 | S. cerevisiae deletion strains, locus YLL001W, strain dnm1, hits give low values 0.958 | S. cerevisiae deletion strains, locus YLL026W, hits give low values 0.998 | S. cerevisiae deletion strains, locus YLL041C, strain sdh2, hits give low values 0.987 | S. cerevisiae deletion strains, locus YLR027C, strain aat2, hits give low values 0.997 | S. cerevisiae deletion strains, locus YLR039C, strain RIC1, hits give low values 1.03 | S. cerevisiae deletion strains, locus YLR058C, strain SHM2, hits give low values 1.01 | S. cerevisiae deletion strains, locus YLR102C, strain apc9, hits give low values 1.02 | S. cerevisiae deletion strains, locus YLR113W, strain HOG1, hits give low values 0.942 | S. cerevisiae deletion strains, locus YLR221C, strain rsa3, hits give low values 0.979 | S. cerevisiae deletion strains, locus YLR258W, strain gsy2, hits give low values 0.994 | S. cerevisiae deletion strains, locus YLR262C, strain YPT6 (second series), hits give low values 0.966 | S. cerevisiae deletion strains, locus YLR262C, strain YPT6, hits give low values 1.07 | S. cerevisiae deletion strains, locus YLR268W, strain sec22, hits give low values 1.01 | S. cerevisiae deletion strains, locus YLR320W, strain mms22, hits give low values 0.961 | S. cerevisiae deletion strains, locus YLR330W, strain CHS5, hits give low values 1.01 | S. cerevisiae deletion strains, locus YLR342W, strain FKS1 (second series), hits give low values 1 | S. cerevisiae deletion strains, locus YLR342W, strain FKS1, hits give low values 0.976 | S. cerevisiae deletion strains, locus YLR357W, strain rsc2, hits give low values 0.967 | S. cerevisiae deletion strains, locus YLR370C, strain arc18, hits give low values 0.98 | S. cerevisiae deletion strains, locus YLR371W, strain rom2, hits give low values 1.02 | S. cerevisiae deletion strains, locus YLR384C, strain iki3, hits give low values 0.965 | S. cerevisiae deletion strains, locus YLR418C, strain cdc73, hits give low values 1.02 | S. cerevisiae deletion strains, locus YML016C, strain PPZ1, hits give low values 1 | S. cerevisiae deletion strains, locus YML032C, strain rad52, hits give low values 1.01 | S. cerevisiae deletion strains, locus YML120C, strain ndi1, hits give low values 0.984 | S. cerevisiae deletion strains, locus YML124C, strain tub3, hits give low values 1.01 | S. cerevisiae deletion strains, locus YMR058W, strain fet3, hits give low values 0.985 | S. cerevisiae deletion strains, locus YMR078C, strain ctf18, hits give low values 1.01 | S. cerevisiae deletion strains, locus YMR125W, strain sto1, hits give low values 0.981 | S. cerevisiae deletion strains, locus YMR129W, hits give low values 0.99 | S. cerevisiae deletion strains, locus YMR205C, strain PFK2, hits give low values 0.959 | S. cerevisiae deletion strains, locus YMR223W, strain ubp8, hits give low values 1.02 | S. cerevisiae deletion strains, locus YMR231W, strain pep5, hits give low values 0.981 | S. cerevisiae deletion strains, locus YMR307W, strain GAS1, hits give low values 1.09 | S. cerevisiae deletion strains, locus YNL067W, strain RPL9B, hits give low values 1 | S. cerevisiae deletion strains, locus YNL071W, strain lat1, hits give low values 0.987 | S. cerevisiae deletion strains, locus YNL128W, strain TEP1, hits give low values 1.03 | S. cerevisiae deletion strains, locus YNL153C, strain GIM3, hits give low values 1.05 | S. cerevisiae deletion strains, locus YNL183C, strain NPR1, hits give low values 0.928 | S. cerevisiae deletion strains, locus YNL197C, strain WHI3, hits give low values 1.01 | S. cerevisiae deletion strains, locus YNL209W, strain ssb2, hits give low values 0.988 | S. cerevisiae deletion strains, locus YNL224C, strain SQS1, hits give low values 1.01 | S. cerevisiae deletion strains, locus YNL233W, strain BNI4, hits give low values 1 | S. cerevisiae deletion strains, locus YNL248C, strain rpa49, hits give low values 0.982 | S. cerevisiae deletion strains, locus YNL250W, strain rad50, hits give low values 1.01 | S. cerevisiae deletion strains, locus YNL271C, strain bni1, hits give low values 1.02 | S. cerevisiae deletion strains, locus YNL298W, strain CLA4, hits give low values 1.02 | S. cerevisiae deletion strains, locus YNL307C, strain MCK1, hits give low values 1.02 | S. cerevisiae deletion strains, locus YNL322C, strain KRE1 (second series), hits give low values 0.978 | S. cerevisiae deletion strains, locus YNL322C, strain KRE1, hits give low values 0.995 | S. cerevisiae deletion strains, locus YNR049C, strain mso1, hits give low values 0.986 | S. cerevisiae deletion strains, locus YNR052C, strain pop2, hits give low values 1.03 | S. cerevisiae deletion strains, locus YOL006C, strain TOP1, hits give low values 1.02 | S. cerevisiae deletion strains, locus YOL012C, strain htz1 1.78 | S. cerevisiae deletion strains, locus YOL147C, strain pex11, hits give low values 1.01 | S. cerevisiae deletion strains, locus YOR001W, strain rrp6, hits give low values 1.01 | S. cerevisiae deletion strains, locus YOR061W, strain CKA2, hits give low values 1.01 | S. cerevisiae deletion strains, locus YOR069W, strain VPS5, hits give low values 1 | S. cerevisiae deletion strains, locus YOR070C, strain gyp1, hits give low values 0.994 | S. cerevisiae deletion strains, locus YOR080W, strain dia2, hits give low values 0.984 | S. cerevisiae deletion strains, locus YOR083W, strain WHI5 (second series), hits give low values 1.02 | S. cerevisiae deletion strains, locus YOR083W, strain WHI5, hits give low values 0.953 | S. cerevisiae deletion strains, locus YOR106W, strain vam3, hits give low values 0.971 | S. cerevisiae deletion strains, locus YOR136W, strain idh2, hits give low values 1.01 | S. cerevisiae deletion strains, locus YOR144C, strain elg1, hits give low values 1.01 | S. cerevisiae deletion strains, locus YOR184W, strain ser1, hits give low values 1.02 | S. cerevisiae deletion strains, locus YOR231W, strain MKK1, hits give low values 0.972 | S. cerevisiae deletion strains, locus YOR265W, strain rbl2, hits give low values 0.989 | S. cerevisiae deletion strains, locus YOR270C, strain vph1, hits give low values 0.965 | S. cerevisiae deletion strains, locus YOR290C, strain snf2, hits give low values 0.985 | S. cerevisiae deletion strains, locus YOR316C, strain cot1, hits give low values 1.01 | S. cerevisiae deletion strains, locus YPL051W, strain arl3, hits give low values 0.98 | S. cerevisiae deletion strains, locus YPL055C, strain LGE1, hits give low values 1.03 and 1.01 | S. cerevisiae deletion strains, locus YPL078C, strain atp4, hits give low values 0.966 | S. cerevisiae deletion strains, locus YPL106C, strain sse1, hits give low values 0.965 | S. cerevisiae deletion strains, locus YPL240C, strain hsp82, hits give low values 0.999 | S. cerevisiae deletion strains, locus YPL256C, strain CLN2, hits give low values 1 | S. cerevisiae deletion strains, locus YPR119W, strain clb2, hits give low values 1.01 | S. cerevisiae deletion strains, locus YPR141C, strain kar3, hits give low values 1.01 | S. cerevisiae deletion strains, locus YPR163C, strain tif3, hits give low values 1.01 | S. cerevisiae deletion strains, locus YPR167C, strain met16, hits give low values 1.01 | S. cerevisiae deletion strains, strain wtn01, hits give low values 1.01 | S. cerevisiae strains, strain wild type, hits give low values 1.01
